Reference: PubChem BioAssay (NCI)
This is part of a sample that, as a whole, favours compounds with a hit. Of some 79,000 tested, about 15% had one in any assay. Values without a mark were called inactive. Active and inactive are the calls of the source. No stated cut-off is given here; in the data, active means growth inhibition above about 70%; inactive means the rest.

Legend:
[1] = NCI Yeast Anticancer Drug Screen. Data for the rad52 strain (AID 147);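 further: 0% = growth of vehicle-treated control cultures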; settings: S. cerevisiae rad52 mutant growth inhibition, active compounds read high
Method in brief: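 Yeast strain carrying a DNA damage repair alteration was exposed to test compounds. Growth inhibition was measured relative to vehicle-treated controls.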

[2] = NCI Yeast Anticancer Drug Screen. Data for the wt1 strain (AID 149);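 further: 0% = growth of vehicle-treated wt1 cultures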; settings: S. cerevisiae wt1 strain (SPY 50644) growth inhibition, active compounds read high
Method in brief: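 Growth inhibition read against vehicle controls after compound exposure of the wt1 yeast strain.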

[3] = NCI Yeast Anticancer Drug Screen. Data for the rad50EPP+ strain (AID 151);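 further: 0% = growth of vehicle-treated control cultures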; settings: S. cerevisiae rad50 mutant strain, active compounds read high
Method in brief: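 Yeast strain carrying rad50 alteration (rad50EPP+) exposed to compounds; growth inhibition measured relative to vehicle-treated controls.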

[4] = NCI Yeast Anticancer Drug Screen. Data for the rad50 strain (AID 155);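 further: 0% = growth of vehicle-only cultures of the same strain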; settings: S. cerevisiae rad50 strain growth inhibition, active compounds read high
Method in brief: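 Readout: growth inhibition relative to vehicle-treated cultures. Compound exposure was carried out in a genetically defined yeast strain deficient in DNA damage repair.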

[5] = NCI Yeast Anticancer Drug Screen. Data for the mec2-1 strain (AID 157); settings: S. cerevisiae mec2-1 strain, active compounds read high
Method in brief: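 mec2-1 yeast strain, carrying an alteration in DNA damage repair or cell cycle control, was exposed to compounds; growth inhibition was measured relative to vehicle-treated controls.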

[6] = NCI Yeast Anticancer Drug Screen. Data for the rad14 strain (AID 159);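 further: 0% = growth of vehicle-treated control cultures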; settings: S. cerevisiae rad14 strain growth inhibition, active compounds read high
Method in brief: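 Growth inhibition vs vehicle controls; genetically altered yeast strain (DNA damage repair defect) treated with test compounds.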

[7] = NCI Yeast Anticancer Drug Screen. Data for the sgs1 mgt1 strain (AID 161);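 further: 0% = growth of cultures given vehicle only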; settings: S. cerevisiae sgs1 mgt1 strain, active compounds read high
Method in brief: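 Yeast cells carrying a defined DNA-repair defect were exposed to test compounds. Growth inhibition was measured relative to vehicle-treated controls.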

[8] = NCI Yeast Anticancer Drug Screen. Data for the CLN2oe strain (AID 163);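 further: 0% = growth of vehicle-only control cultures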; settings: S. cerevisiae CLN2oe strain, active compounds read high
Method in brief: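 Yeast cells carrying a defined cell-cycle control alteration were exposed to test compounds. Growth inhibition was scored against vehicle-treated control cultures.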

[9] = NCI Yeast Anticancer Drug Screen. Data for the cln2 rad14 strain (AID 165);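 further: 0% = growth equal to vehicle treated cultures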; settings: S. cerevisiae cln2 rad14 strain, active compounds read high
Method in brief: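 Yeast carrying cln2 and rad14 alterations (cell cycle control and DNA damage repair) were exposed to compounds. Growth inhibition was measured against vehicle-treated controls.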

[10] = NCI Yeast Anticancer Drug Screen. Data for the bub3 strain (AID 167); settings: S. cerevisiae bub3 mutant strain, active compounds read high
Method in brief: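 Readout: yeast growth inhibition, expressed relative to vehicle-only wells. The test organism is a mutant strain from a panel with lesions in DNA repair or checkpoint genes.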

[11] = NCI Yeast Anticancer Drug Screen. Data for the wt2 strain (AID 169);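 further: 0% = growth of vehicle-treated yeast cultures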; settings: S. cerevisiae wt2 strain growth inhibition, active compounds read high
Method in brief: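 Yeast cells were exposed to test compounds, and growth inhibition was measured relative to vehicle-treated controls.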

[12] = NCI Yeast Anticancer Drug Screen. Data for the mlh1 strain (AID 171);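 further: 0% = growth of vehicle-treated control cultures of the same strain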; settings: S. cerevisiae mlh1 strain growth inhibition, active compounds read high
Method in brief: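 Yeast carrying a defined genetic alteration in DNA damage repair or cell cycle control were exposed to test compounds. Growth inhibition was measured relative to vehicle-treated controls.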

[13] = NCI Yeast Anticancer Drug Screen. Data for the sgs1 strain (AID 173);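 further: 0% = growth of vehicle-only control cultures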; settings: S. cerevisiae sgs1 mutant, active compounds read high
Method in brief: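 Yeast mutant strains carrying defined defects in DNA damage repair or cell cycle control were exposed to test compounds. Growth inhibition was scored against vehicle-treated controls.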

[14] = NCI Yeast Anticancer Drug Screen. Data for the mlh1 rad18 strain (AID 175); settings: S. cerevisiae mlh1 rad18 strain growth inhibition, active compounds read high
Method in brief: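 Growth inhibition of the yeast strain was measured after compound exposure and expressed relative to vehicle-treated controls. The strain carries defined defects in DNA damage repair.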

[15] = NCI Yeast Anticancer Drug Screen. Data for the rad18 strain (AID 177); settings: S. cerevisiae rad18 mutant growth inhibition, active compounds read high
Method in brief: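 Yeast carrying a defined DNA damage repair alteration were exposed to compounds. Growth inhibition was expressed relative to vehicle-treated controls.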

[16] = at 5.0 µM (retest, dose inferred, filed as 0.5)
[17] = at 50.0 µM (retest, dose inferred, filed as 5.0)

CC(=O)N1C(=O)/C(=C\C(=O)c2ccc([N+](=O)[O-])cc2)c2ccccc21
growth inhibition ([1]; at 1.2 µM): -14% | growth inhibition ([1]; at 3.7 µM): 18% | growth inhibition ([1]; at 11.0 µM): 53% | growth inhibition ([1]; at 33.0 µM): 92% (active) | growth inhibition ([1]; at 100.0 µM): 97% (active) | growth inhibition ([2]; at 1.2 µM): -10% | growth inhibition ([2]; at 3.7 µM): -15% | growth inhibition ([2]; at 11.0 µM): 21% | growth inhibition ([2]; at 33.0 µM): 77% (active) | growth inhibition ([2]; at 100.0 µM): 97% (active) | growth inhibition ([3]; at 1.2 µM): -12% | growth inhibition ([3]; at 3.7 µM): 35% | growth inhibition ([3]; at 11.0 µM): 4% | growth inhibition ([3]; at 33.0 µM): 89% (active) | growth inhibition ([3]; at 100.0 µM): 95% (active) | growth inhibition ([4]; at 1.2 µM): 0% | growth inhibition ([4]; at 3.7 µM): -8% | growth inhibition [4, 16]: 41% | growth inhibition ([4]; at 11.0 µM): 34% | growth inhibition ([4]; at 33.0 µM): 93% (active) | growth inhibition [4, 17]: 98% (active) | growth inhibition ([4]; at 50.0 µM): 85.5% (active) | growth inhibition ([4]; at 100.0 µM): 95% (active) | growth inhibition ([5]; at 1.2 µM): -10% | growth inhibition ([5]; at 3.7 µM): 13% | growth inhibition [5, 16]: 60% | growth inhibition ([5]; at 11.0 µM): 28% | growth inhibition ([5]; at 33.0 µM): 91% (active) | growth inhibition [5, 17]: 98% (active) | growth inhibition ([5]; at 50.0 µM): 89.5% (active) | growth inhibition ([5]; at 100.0 µM): 97% (active) | growth inhibition ([6]; at 1.2 µM): -8% | growth inhibition ([6]; at 3.7 µM): 9% | growth inhibition ([6]; at 11.0 µM): 31% | growth inhibition ([6]; at 33.0 µM): 86% (active) | growth inhibition ([6]; at 100.0 µM): 97% (active) | growth inhibition [7, 16]: 46% | growth inhibition [7, 17]: 98% (active) | growth inhibition ([7]; at 50.0 µM): 88.8% (active) | growth inhibition ([8]; at 1.2 µM): -31% | growth inhibition ([8]; at 3.7 µM): 4% | growth inhibition ([8]; at 11.0 µM): 28% | growth inhibition ([8]; at 33.0 µM): 51% | growth inhibition ([8]; at 100.0 µM): 96% (active) | growth inhibition [9, 16]: 25% | growth inhibition [9, 17]: 66% | growth inhibition ([9]; at 50.0 µM): 84.5% (active) | growth inhibition ([10]; at 1.2 µM): -33% | growth inhibition ([10]; at 3.7 µM): -11% | growth inhibition [10, 16]: 12% | growth inhibition ([10]; at 11.0 µM): 22% | growth inhibition ([10]; at 33.0 µM): 95% (active) | growth inhibition [10, 17]: 96% (active) | growth inhibition ([10]; at 50.0 µM): 86.8% (active) | growth inhibition ([10]; at 100.0 µM): 96% (active) | growth inhibition ([11]; at 1.2 µM): 29% | growth inhibition ([11]; at 3.7 µM): 55% | growth inhibition ([11]; at 11.0 µM): 93% (active) | growth inhibition ([11]; at 33.0 µM): 98% (active) | growth inhibition ([11]; at 100.0 µM): 98% (active) | growth inhibition ([12]; at 1.2 µM): -8% | growth inhibition ([12]; at 3.7 µM): 14% | growth inhibition ([12]; at 11.0 µM): 67% | growth inhibition ([12]; at 33.0 µM): 95% (active) | growth inhibition ([12]; at 100.0 µM): 97% (active) | growth inhibition ([13]; at 1.2 µM): -13% | growth inhibition ([13]; at 3.7 µM): 27% | growth inhibition ([13]; at 11.0 µM): 66% | growth inhibition ([13]; at 33.0 µM): 96% (active) | growth inhibition ([13]; at 100.0 µM): 96% (active) | growth inhibition [14, 16]: 72% (active) | growth inhibition [14, 17]: 98% (active) | growth inhibition ([14]; at 50.0 µM): 85.7% (active) | growth inhibition ([15]; at 1.2 µM): 1% | growth inhibition ([15]; at 3.7 µM): 26% | growth inhibition ([15]; at 11.0 µM): 61% | growth inhibition ([15]; at 33.0 µM): 90% (active) | growth inhibition ([15]; at 100.0 µM): 97% (active)
